From PubChem BioAssay (NCATS)
Results filed as inconclusive are left out. Active and inactive are the calls of the source. Calls come from the whole dose curve; as a rule, active = well fitted inhibition curve with a large enough effect; inconclusive = small, poorly fitted or top-dose-only effect; inactive = flat fitted curve, though single readings scatter.

Legend:
Assay in all cases: qHTS profiling for inhibitors of Plasmodium falciparum proliferation (AID 504749); note: nearly all actives have a fitted effect of over 60% in size
Details in all cases: P. falciparum in erythrocytes, SYBR Green DNA, 72 h; series mostly up to 28.7 µM
[1] = tested on: ATS189
Summary of the method: (§1)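 Fluorescence of SYBR Green-bound parasite DNA, read at 485/535 nm, served as the growth measure. Infected erythrocytes were cultured with compound 72 h; artemisinin (0.29 uM) and DMSO wells defined the normalization range.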

[2] = tested on: C2A
Summary of the method: as §1

[3] = tested on: CP192
Summary of the method: as §1

[4] = tested on: CP250
Summary of the method: as §1

[5] = tested on: AS120
Summary of the method: as §1

[6] = tested on: ATS95
Summary of the method: as §1

[7] = tested on: CP185
Summary of the method: as §1

[8] = tested on: CP191
Summary of the method: as §1

[9] = tested on: CP194
Summary of the method: as §1

[10] = tested on: CP201
Summary of the method: as §1

[11] = tested on: CP203
Summary of the method: as §1

[12] = tested on: CP215
Summary of the method: as §1

[13] = tested on: CP217
Summary of the method: as §1

[14] = tested on: CP237
Summary of the method: as §1

[15] = tested on: CP238
Summary of the method: as §1

[16] = tested on: CP247
Summary of the method: as §1

[17] = tested on: CP252
Summary of the method: as §1

[18] = tested on: CP256
Summary of the method: as §1

[19] = tested on: CP260
Summary of the method: as §1

[20] = tested on: CP211
Summary of the method: as §1

Measured: Potency
Potency is the fitted concentration of half-maximal effect.

NC(=O)C(c1ccccc1)(c1ccccc1)[C@@H]1CCN(CCc2ccc3c(c2)CCO3)C1
inactive: [1] | [2] | [3] | [4]

CCCCCCCCCCCCCCCCCC(=O)O
not listed: [20]
inactive: all other assays above

Nc1c(CC(=O)O)cccc1C(=O)c1ccc(Br)cc1
inactive: all assays above

CCCC(=O)OC[C@@H](OC(=O)CCC)[C@@H](OC(=O)CCC)[C@H](Cn1c2nc(=O)[nH]c(=O)c-2nc2cc(C)c(C)cc21)OC(=O)CCC
inactive: [1] | [3] | [9] | [10] | [11] | [20] | [12] | [14]

CC(N)C(=O)OC(C)(C)Cc1ccc(Cl)cc1 (stereo unspecified)
active: [11] 12 µM | [14] 4.47 µM
inactive: [2] | [8] | [3] | [4] | [18]

Clc1ccccc1-c1nc(-c2ccncc2)no1
not listed: [5]
inactive: all other assays above

COc1ccc(/C=C/C(=O)Nc2ccccc2C(=O)O)cc1OC
inactive: all assays above

COc1cc(/C=C/C(=O)CC(=O)/C=C/c2ccc(O)c(OC)c2)ccc1O
active: [2] 10 µM | [12] 16.9 µM | [16] 8.91 µM | [4] 8.91 µM

Cc1nc2ccccc2n1Cc1ccc(Cl)cc1
inactive: [6] | [2] | [7] | [3] | [11] | [14] | [15] | [4] | [19]

CN1[C@@H]2CC[C@H]1CC(OC(=O)C(CO)c1ccccc1)C2 (stereo partly specified)
not listed: [18]
inactive: all other assays above

Cc1cc(O)c2ccccc2c1O
not listed: [4]
inactive: all other assays above

O=c1[nH]c2ccccc2n1CCCN1CCN(C(c2ccccc2)c2ccccc2)CC1
inactive: [2] | [10]
active: [14] 8.91 µM
